According to the supplement of paper PMC3545927:
Some of the results follow. The true hit rate is not given.

B1: HC369 (peptide)
chain: CANGSWHLNSAGNASASA
B2: HC2435 (peptide)
chain: CAHREVPCHRAGNASASA
B3: HC1460 (peptide)
chain: CAVTKLPLAVAGNASASA
B4: HC1833 (peptide)
chain: CARTPCSGSWAGNASASA
B5: FS-191 (peptide)
chain: CASGGRTKRYAGNASASA
B6: FS-937 (peptide)
chain: CAKYSRSYRYAGNASASA
B7: FS-758 (peptide)
chain: CADQERKARYAGNASASA
B8: HC743 (peptide)
chain: CASGGPLLCPAGNASASA
B9: FS-695 (peptide)
chain: CANKFRTKRYAGNASASA
B10: HC1132 (peptide)
chain: CARVTAILSSAGNASASA
B11: FS-3069 (peptide)
chain: CARRSRSPRTAGNASASA
B12: FS-2879 (peptide)
chain: CARAARGTIGAGNASASA
B13: FS-2334 (peptide)
chain: CARGPRAVSTAGNASASA
B14: FS-3216 (peptide)
chain: CARCPRQVSTAGNASASA
B15: FS-2455 (peptide)
chain: CARRSRKVGSAGNASASA
B16: FS-2519 (peptide)
chain: CARRSRDVSCAGNASASA
B17: HC2287 (peptide)
chain: CADFEVVTSTAGNASASA
B18: FS-2324 (peptide)
chain: CARAARSRGAAGNASASA
B19: FS-1988 (peptide)
chain: CARAARHVVAAGNASASA
B20: FS-3070 (peptide)
chain: CARRSRSSYTAGNASASA
B21: FS-1283 (peptide)
chain: CASRSRSPRPAGNASASA
B22: FS-1923 (peptide)
chain: CARRVRIVSRAGNASASA
B23: HC2378 (peptide)
chain: CAEVPCHTPSAGNASASA
B24: HC1647 (peptide)
chain: CAAGYSGGDIAGNASASA
B25: FS-2083 (peptide)
chain: CARRSRNVSTAGNASASA
B26: FS-2600 (peptide)
chain: CARRSRSSSRAGNASASA
B27: FS-1774 (peptide)
chain: CARRFRVVSGAGNASASA
B28: FS-1476 (peptide)
chain: CARAARVPRTAGNASASA
B29: FS-1885 (peptide)
chain: CARAARFAKTAGNASASA
B30: FS-1678 (peptide)
chain: CARAARRAAGAGNASASA
B31: HC735 (peptide)
chain: CARGSLLSPRAGNASASA
B32: FS-2160 (peptide)
chain: CARNKRTCSAAGNASASA
B33: HC1342 (peptide)
chain: CADNTTTSSEAGNASASA
B34: HC294 (peptide)
chain: CAGSATLCSAAGNASASA
B35: FS-2161 (peptide)
chain: CARNKRTCSEAGNASASA
B36: HC2395 (peptide)
chain: CAEVPCHRHSAGNASASA
B37: HC819 (peptide)
chain: CAECHSTDATAGNASASA
B38: HC349 (peptide)
chain: CALFAGVDAEAGNASASA
B39: FS-251 (peptide)
chain: CAIKDRNKRDAGNASASA
B40: FS-402 (peptide)
chain: CAASGREGRDAGNASASA
B41: FS-587 (peptide)
chain: CAFSAREKRDAGNASASA
B42: FS-751 (peptide)
chain: CAASAVLKRDAGNASASA
B43: FS-548 (peptide)
chain: CALGDREKRDAGNASASA

Target: furin, P09958
Assay: furin cleavage Z-score vs untreated control; higher = more cleavage, active = 3.5 or more, inactive = 1 or less, 8 variable residues between constant flanks
Procedure, shortened: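 To give the cleavage Z-score, log read counts were set against furin-free reactions, lowess-adjusted and scaled by median absolute deviation. These counts came from PCR adapter-tagged, sequenced DNA released when purified furin cut 8-mer peptides fused to a cDNA oligonucleotide and held on magnetic beads by their N-terminus. Digests were 0.01 ml, 1:10 enzyme:substrate, in 50 mM HEPES pH 7.5 with CaCl2 and NaCl, for 7.5, 15 or 30 min.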

Sequence of furin, P09958 (P09958 whole entry): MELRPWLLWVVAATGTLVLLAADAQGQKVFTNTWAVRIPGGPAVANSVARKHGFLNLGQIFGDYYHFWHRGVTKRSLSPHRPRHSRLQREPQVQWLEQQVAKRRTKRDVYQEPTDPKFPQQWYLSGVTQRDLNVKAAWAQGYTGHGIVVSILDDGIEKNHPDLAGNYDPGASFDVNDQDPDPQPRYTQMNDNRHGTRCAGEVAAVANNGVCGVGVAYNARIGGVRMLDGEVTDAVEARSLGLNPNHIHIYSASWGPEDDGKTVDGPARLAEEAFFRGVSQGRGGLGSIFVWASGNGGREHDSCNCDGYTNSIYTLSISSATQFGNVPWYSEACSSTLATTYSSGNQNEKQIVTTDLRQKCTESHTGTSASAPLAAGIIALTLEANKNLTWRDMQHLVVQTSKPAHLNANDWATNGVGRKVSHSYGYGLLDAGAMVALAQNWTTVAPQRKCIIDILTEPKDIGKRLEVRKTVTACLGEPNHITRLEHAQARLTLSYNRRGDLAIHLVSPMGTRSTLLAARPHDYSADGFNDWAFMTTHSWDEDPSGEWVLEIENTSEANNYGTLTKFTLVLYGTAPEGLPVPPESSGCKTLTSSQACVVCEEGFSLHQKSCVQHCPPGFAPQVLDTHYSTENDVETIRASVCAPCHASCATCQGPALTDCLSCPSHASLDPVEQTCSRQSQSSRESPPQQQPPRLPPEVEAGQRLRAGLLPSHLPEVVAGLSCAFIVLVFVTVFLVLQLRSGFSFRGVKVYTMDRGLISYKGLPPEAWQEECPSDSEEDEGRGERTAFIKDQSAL

Sequence	furin cleavage Z-score (7.5 min)	furin cleavage Z-score (15 min)	furin cleavage Z-score (30 min)
B1	-0.0133 (inactive)	2.38	0.739 (inactive)
B2	-0.316 (inactive)	1.36	2.65
B3	-0.671 (inactive)	-0.455 (inactive)	0.174 (inactive)
B4	-0.828 (inactive)	-0.942 (inactive)	-0.629 (inactive)
B5	8.8 (active)	10.7 (active)	9.18 (active)
B6	-0.221 (inactive)	-0.443 (inactive)	0.667 (inactive)
B7	-0.446 (inactive)	0.477 (inactive)	0.913 (inactive)
B8	0.483 (inactive)	-0.364 (inactive)	-1.12 (inactive)
B9	9.46 (active)	8.84 (active)	7.04 (active)
B10	1.14	0.277 (inactive)	-0.773 (inactive)
B11	8.32 (active)	10.6 (active)	7.67 (active)
B12	-0.0204 (inactive)	-0.846 (inactive)	0.286 (inactive)
B13	0.54 (inactive)	0.906 (inactive)	1.4
B14	4.16 (active)	3.66 (active)	6.67 (active)
B15	-0.487 (inactive)	0.947 (inactive)	0.792 (inactive)
B16	4.17 (active)	5.01 (active)	5.69 (active)
B17	0.0621 (inactive)	-1.1 (inactive)	-1.43 (inactive)
B18	-0.759 (inactive)	-0.113 (inactive)	-0.259 (inactive)
B19	0.916 (inactive)	2.53	4.88 (active)
B20	-0.67 (inactive)	0.865 (inactive)	2.05
B21	-0.34 (inactive)	0.132 (inactive)	-0.275 (inactive)
B22	-0.897 (inactive)	0.174 (inactive)	1.35

Sequence	furin cleavage Z-score (7.5 min)	furin cleavage Z-score (15 min)	furin cleavage Z-score (30 min)
B23	0.816 (inactive)	0.745 (inactive)	1.13
B24	-1.51 (inactive)	-1.76 (inactive)	-1.36 (inactive)
B25	1.86	4.41 (active)	5.4 (active)
B26	0.0891 (inactive)	0.74 (inactive)	0.299 (inactive)
B27	0.247 (inactive)	-0.792 (inactive)	-0.178 (inactive)
B28	7.67 (active)	5.53 (active)	4.3 (active)
B29	-1.44 (inactive)	0.407 (inactive)	0.00762 (inactive)
B30	-0.697 (inactive)	-0.053 (inactive)	-1.33 (inactive)
B31	0.168 (inactive)	-0.587 (inactive)	-0.591 (inactive)
B32	2.24	3.57 (active)	2.82
B33	-1.15 (inactive)	0.112 (inactive)	-0.634 (inactive)
B34	-0.289 (inactive)	-0.124 (inactive)	-0.454 (inactive)
B35	4.64 (active)	4.66 (active)	4.26 (active)
B36	0.115 (inactive)	0.712 (inactive)	1.03
B37	-0.594 (inactive)	-1.11 (inactive)	0.253 (inactive)
B38	-0.796 (inactive)	-0.738 (inactive)	-0.0117 (inactive)
B39	11.9 (active)	10.9 (active)	8.42 (active)
B40	-0.371 (inactive)	-0.657 (inactive)	-0.187 (inactive)
B41	10.7 (active)	11.3 (active)	9.1 (active)
B42	0.168 (inactive)	-1.94 (inactive)	1.16
B43	4.49 (active)	4.22 (active)	4.54 (active)
